Inconclusive results are not listed. Active and inactive are the calls of the source. How the source made its calls, unless noted: active means hit-call score of the fitted dose curve at least 0.9, where 1 is the maximum; inactive means score below 0.9.
Columns and labels:
[1] = CCTE_Harrill_HTTr_Viability_MCF7: CCTE's 6-hour Cell Viability Assessment for the High-Throughput Transcriptomics (HTTr) Platform, in MCF-7 cells cultured in DMEM + 10% fetal bovine serum, Harrill Lab (AID 2284010)
In short: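 Propidium iodide exclusion, imaged by high-content analysis, gauged viability after a six-hour exposure across eight concentrations. Cells were MCF-7 grown in DMEM with 10% fetal bovine serum; fits run in both directions against DMSO.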

[2] = CCTE_Harrill_HTTr_Apoptosis_MCF7: CCTE's 6-hour Apoptosis Assessment for the High-Throughput Transcriptomics (HTTr) Platform, in MCF-7 cells cultured in DMEM + 10% fetal bovine serum, Harrill Lab (AID 2284011)
In short: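 High-content imaging of CellEvent Caspase 3/7 Green signal follows a six-hour exposure, with eight concentrations per chemical. MCF-7 cells grown in DMEM plus 10% fetal bovine serum; activity fitted in both directions against DMSO.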

[3] = CCTE_Harrill_HTTr_CellCount_MCF7: CCTE's Cell Proliferation Assessment for the High-Throughput Transcriptomics (HTTr) Platform, Harrill Lab (AID 2284012; active means hit-call score of the fitted dose curve at least 0.9, where 1 is the maximum;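 further: cells exposed to compound for six hours; intended direction is loss of nuclei count meaning fewer cells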)
In short: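 Cell count from high-content imaging of Hoechst-labeled nuclei serves as viability/growth readout. Chemicals were applied to MCF-7 cells in eight concentrations for six hours, with fitting in both directions relative to DMSO.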

SMILES | AC50 [1] | AC50 [2] | outcome [3] | outcome [1] | outcome [2] | AC50 [3]
CN(C)CCOc1ccc(/C(=C(/CCCl)c2ccccc2)c2ccccc2)cc1 | 68.7 µM (active) | 50 µM (active) | inactive |  |  | 
c1ccc(Oc2ccccc2)cc1 |  |  | inactive | inactive | inactive | 
CCCCC1(COC(=O)CCC(=O)O)C(=O)N(c2ccccc2)N(c2ccccc2)C1=O |  |  | inactive | inactive | inactive | 
CC(C)C[C@H](NC(=O)OCC1c2ccccc2-c2ccccc21)C(=O)O |  |  | inactive | inactive | inactive | 
CC(O)C1CCCCC1 (centres undefined) |  |  | inactive | inactive | inactive | 
CC1(C)COCN1 |  |  | inactive | inactive | inactive | 
Cc1ccc(S(N)(=O)=O)cc1 |  |  | inactive | inactive | inactive | 
CCCCCCCCCC(=O)OC |  |  | inactive | inactive | inactive | 
Cc1[nH]c(=O)c(C#N)cc1-c1ccncc1 |  |  | inactive | inactive | inactive | 
CC(=O)CC(=O)Nc1ccccc1 |  |  | inactive | inactive | inactive | 
O=c1c(O)c(-c2ccc(O)cc2)oc2cc(O)cc(O)c12 |  |  | inactive | inactive | inactive | 
CCCC(=O)OCCc1ccccc1 |  |  | inactive | inactive | inactive | 
C=C(C)[C@H]1CC=C(C)C(=O)C1 |  |  | inactive | inactive | inactive | 
Nc1ccn([C@H]2CS[C@@H](CO)O2)c(=O)n1 |  |  | inactive | inactive | inactive | 
Clc1ccc(C(c2ccccc2Cl)C(Cl)Cl)cc1 (centres undefined) |  |  | inactive | inactive | inactive | 
Clc1cc(Cl)c(-c2c(Cl)c(Cl)cc(Cl)c2Cl)cc1Cl |  |  | inactive | inactive | inactive | 
O=C(O)CCCCCCCCCCCC(=O)O |  |  | inactive | inactive | inactive | 

SMILES | AC50 [1] | AC50 [2] | outcome [3] | outcome [1] | outcome [2] | AC50 [3]
Cc1ccc(N)c(S(=O)(=O)O)c1 |  |  | inactive | inactive | inactive | 
CS(=O)(=O)c1ccc(C2=C(c3ccccc3)C(=O)OC2)cc1 |  |  | inactive | inactive | inactive | 
CC(C)(C)c1ccc(C(=O)O)cc1 |  |  | inactive | inactive | inactive | 
O=CCc1ccccc1 |  |  | inactive | inactive | inactive | 
CCC1(c2ccccc2)C(=O)NCNC1=O |  |  | inactive | inactive | inactive | 
O=P(O)(O)O |  |  | inactive | inactive | inactive | 
[O-]n1ccccc1=S.[O-]n1ccccc1=S.[Zn+2] |  |  |  | inactive | inactive | 50 µM (active)
C1=CC2C3C=CC(C3)C2C1 (centres undefined) |  |  | inactive | inactive | inactive | 
CC(C)(C)C1=CC(=O)C(C(C)(C)C)=CC1=O |  |  | inactive | inactive | inactive | 
CCCCCCOC(=O)CCC |  |  | inactive | inactive | inactive | 
CCCC1O[C@@H]2C[C@H]3[C@@H]4CCC5=CC(=O)C=C[C@]5(C)[C@H]4[C@@H](O)C[C@]3(C)[C@]2(C(=O)CO)O1 (some centres undefined) |  |  | inactive | inactive | inactive | 
O=c1[nH]c(=O)c2cn[nH]c2[nH]1 |  |  | inactive | inactive | inactive | 
C[C@H]1C[C@@H](O)CC(C)(C)C1 |  |  | inactive | inactive | inactive | 
OCC#CCO |  |  | inactive | inactive | inactive | 
CCCCCc1ccco1 |  |  | inactive | inactive | inactive | 
c1ccc2[nH]cnc2c1 |  |  | inactive | inactive | inactive | 
